Giardia killer = Giardia lamblia killing. activity change, % at 7.66 µM, hits read low. Giardia lamblia trophozoite viability. AID 540267. 0.15% of 340,000 active; in the data active means activity change below about -80%; inconclusive means between about -30% and that limit;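 further: parasites exposed to compound for two days anaerobically before the ATP read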
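Giardia lamblia trophozoites (100 cells/well) were incubated with compounds for 48 h at 37 deg C under anaerobic conditions. Viability was read as ATP content by one-step luminescence after 15-30 min at room temperature.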
KB-V1 MDR tox = kills drug-selected multidrug resistant KB-V1 cells; KB-V1 MDR cells viability, CellTiter-Glo, 72 h; Potency, µM (highest dose often 46.1 µM), hits mostly cytotoxic; 3.4% of 400,000 active; further: potency means the concentration at half of the fitted maximal effect; nearly all actives have a fitted effect of over 60% in size
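Drug-selected KB-V1 cells, grown in DMEM lacking phenol red with 10% FBS, receive compound titrations; after three days at 37 degrees C, surviving cell ATP is quantified by CellTiter-Glo luminescence and responses normalized and curve-fitted.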
A549 tox-1 = counter-screen for Nrf2 inhibitors: cytotoxicity in A549 cells; AID 504648; A549 ARE-Fluc cells, CellTiter-Fluor viability, 18-24 h; Potency, µM (highest dose often 46 µM), for inactives: at the top dose activity change, negative = cytotoxicity, usual class: inhibitors; 0.16% of 390,000 active; further: potency means the concentration at half of the fitted maximal effect
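A549 ARE-Fluc cells in 5% FBS OPTI-MEM, 5000 cells/well, rested 2 h then exposed to compounds in concentration-response for 18-24 h at 37 °C. Viability by CellTiter-Fluor fluorescence (Ex 405/Em 525) after 30 min; luciferase luminescence (BugLite, 15 min, RT) read afterwards.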
KB-3-1 cytotox = KB-3-1 parental cell cytotoxicity | KB-3-1 viability, CellTiter-Glo ATP luminescence, 72 h | Potency, µM (highest dose often 46.1 µM), usual class: cytotoxic | 1.4% of 400,000 active | AID 1347075; further: potency means the concentration at half of the fitted maximal effect; nearly all actives have a fitted effect of over 60% in size
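Cytotoxicity in the drug-sensitive parental line KB-3-1 was scored as loss of CellTiter-Glo luminescence following 72 h incubation with compound. Values come from curve fitting of normalized concentration-response data.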
Nrf2 block = Nrf2 pathway inhibition | A549 ARE-Fluc reporter, luciferase luminescence, 18-24 h | Potency, µM (doses to about 46 µM), for the others: at the top dose activity change, negative = inhibition, actives largely listed as inhibitors | 2.1% of 360,000 active; further: potency means the concentration at half of the fitted maximal effect; nearly all actives have a fitted effect of over 60% in size
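Quantitative HTS in A549 cells stably bearing an antioxidant response element-firefly luciferase construct. Inhibition of Nrf2-driven transcription was scored by luminescence after 18-24 h of compound exposure at 37 °C.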
PI4K2A inh = inhibitors of human PI4K2A. activity change, negative = inhibition, % at 76.9 µM. purified PI4K2A, ADP-Glo luminescence, 1 h; stronger effect = lower value. 0.13% of 420,000 active; in the data active means activity change below about -50%; inconclusive means mostly about -30% to -49%;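 further: -100% = wells without enzyme as full effect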
Target sequence (Q9BTU6 whole entry, looked up): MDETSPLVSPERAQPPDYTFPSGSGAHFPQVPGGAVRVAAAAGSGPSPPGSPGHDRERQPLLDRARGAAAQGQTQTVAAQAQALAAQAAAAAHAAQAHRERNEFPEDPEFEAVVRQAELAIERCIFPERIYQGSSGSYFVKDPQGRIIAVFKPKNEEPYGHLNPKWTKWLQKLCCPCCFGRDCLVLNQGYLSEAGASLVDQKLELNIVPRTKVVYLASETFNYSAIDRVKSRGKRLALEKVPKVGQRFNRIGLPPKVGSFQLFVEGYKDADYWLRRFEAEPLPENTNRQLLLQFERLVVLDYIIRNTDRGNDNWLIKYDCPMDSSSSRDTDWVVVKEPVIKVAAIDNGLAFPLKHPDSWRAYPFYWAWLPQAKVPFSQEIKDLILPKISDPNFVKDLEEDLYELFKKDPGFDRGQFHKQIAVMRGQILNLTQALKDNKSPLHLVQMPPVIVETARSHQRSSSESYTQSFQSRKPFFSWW
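ADP-Glo luminescence measured ADP generated by PI4K2A enzyme (4 ug/mL before mixing) with 1.2 mM PI substrate (pre-mix) and 300 microM ATP (pre-mix). Tris pH7.5 buffer with MgCl2, Triton X-100; 1 h reaction at ambient temperature.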
FLuc enzyme inh = counter-screen for Nrf2 inhibitors: firefly luciferase enzyme inhibition; Potency, µM (top dose mostly 57.5 µM), inactives show at the highest dose activity change, negative = inhibition, hits mostly inhibitors; 4% of 1,400 active; purified firefly luciferase, luminescence inhibition; shares compounds with Nrf2 block; AID 720522; further: potency means the concentration at half of the fitted maximal effect; nearly all actives have a fitted effect of over 65% in size
A549 tox-2 = counter-screen for Nrf2 inhibitors: cytotoxicity in A549 ARE cells. shares compounds with Nrf2 block. 2% of 1,400 active. Potency, µM (doses to about 46.1 µM), for inactives: at the highest dose activity change, negative = cytotoxicity, usual class: inhibitors. A549 ARE-Fluc cells, cytotoxicity counterscreen;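 further: potency means the concentration at half of the fitted maximal effect; cells exposed to compounds for 18 to 24 hours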
Nrf2 ARE inh = confirmation of Nrf2 inhibitors in A549 ARE reporter cells; 74% of 1,400 active; A549 ARE-firefly luciferase reporter, luminescence; AID 720524; Potency, µM (doses to about 46.1 µM), for the others: at the highest dose activity change, negative = inhibition, most hits filed as inhibitors; shares compounds with Nrf2 block; further: potency means the concentration at half of the fitted maximal effect; nearly all actives have a fitted effect of over 65% in size
The depositor's hits bear a star; i = inactive; ? = inconclusive; / = not tested or not shown; ! = not confirmed by another sample. Only some compounds are listed: those with a hit (about 5.7% of all), similar ones and a draw of the others. Unless noted, the call rests on the fitted dose curve; in most records, active means well fitted curve in the direction sought with a large enough effect; inconclusive means small, poorly fitted or top-dose-only effect, or another doubt; inactive means no such curve, though single readings can be large; an effect the other way counts as inactive or inconclusive. Unless noted, on the % scale 0 is the no-effect control and ±100 the full control effect.

SMILES	Giardia killer	KB-V1 MDR tox	A549 tox-1	KB-3-1 cytotox	Nrf2 block	PI4K2A inh	FLuc enzyme inh	A549 tox-2	Nrf2 ARE inh
CC(C)(C)c1cc(C(=O)Nc2cccnc2)cc(C(=O)Nc2cccnc2)c1	36	i	-20%	i	9.2µM*	2	-5%	-5%	?
COc1ccc(-n2c(-c3ccc(Br)cc3)c[n+]3c2CCC3)cc1	8	i	-13%	4.1µM*	4.6µM*	1	1%	-1%	-36%
Cc1nn2c3c(cnc2c1-c1ccc(F)cc1)C(=O)CC(c1ccccc1)C3 (centres undefined)	/	i	4%	i	-19%	1	/	/	/
Cc1ccc2c(n1)Oc1ccc(C(C)C(=O)OCC(=O)N(C)C)cc1C2 (centres undefined)	/	/	/	/	/	-1	/	/	/
COc1ccc(S(=O)(=O)Nc2ccc(Cc3ccncc3)cc2)cc1OC	17	?	-17%	?	6.5µM*	-2	2%	4%	?
O=C(Nc1ccccn1)Nc1ccccc1Cl	7	i	-5%	i	?	-4	/	/	/
COc1ccc(CNC(=O)COc2ccc(C(=O)c3ccc(F)cc3)cc2)cc1	-6	?	-13%	?	?	-1	/	/	/
O=C(c1cccc(F)c1F)N1CCCC(c2nc(-c3cccs3)no2)C1 (centres undefined)	/	/	/	/	/	0	/	/	/
Cc1ccnc(NC(=S)Nc2cccc([S+](=O)([O-])Nc3ccccc3F)c2)c1	/	i	/	i	/	/	/	/	/
CC1CCC(C(C)C)C(OC(=O)Cn2c(-c3ccccc3)[n+](C)c3ccccc32)C1 (centres undefined)	-28	i	?	15µM*	3.7µM*	3	0%	?	2.1µM*
COc1ccc(-n2c(-c3ccccc3)c[n+]3c2CCC3)cc1	-2	i	-12%	4.1µM*	9.2µM*	-10	1%	-12%	6.5µM*
Cc1cccc(-c2nnc(C3CCN(S(=O)(=O)c4cccc(Cl)c4)CC3)o2)c1	/	i	-7%	i	-5%	3	/	/	/
CC(C)(C)c1ccc(-c2noc(CCC(=O)Nc3cccc(Cl)c3)n2)cc1	/	i	1%	i	0.15µM*	-8	?	1%	/
COc1ccc(-c2c(C)sc(NC(=O)c3ccnn3C)c2C#N)cc1	2	?	-9%	10µM*	6.5µM*	-4	-14%	?	/
C[C@@H]1C[C@H]2[C@@H]3CCC4=CC(=O)C=C[C@]4(C)[C@@]3(F)C(O)C[C@]2(C)[C@@]1(O)C(=O)CO (some centres undefined)	-15	i	-1%	i	0.0052µM*	/	0%	-3%	0.0065µM*
COc1ccc(Nc2nc(N3CCCC3)c3ccccc3n2)cc1	29	?	-16%	?	?	-2	/	/	/
CCCCNC(=O)OC1CCC12CCC(c1ccccc1)CC2 (centres undefined)	/	/	/	/	/	1	/	/	/
CC1=CC(=O)C2=C(C)CC[C@@H]3[C@H](OC(=O)[C@H]3C)[C@@H]12	-20	i	-3%	i	6.5µM*	-1	6%	-8%	6.5µM*
COc1cc([N+](=O)[O-])cc(/C=N/NC(=O)c2ccc(NC(=O)c3ccc(C)cc3)cc2)c1O	1	i	?	5.2µM*	4.6µM*	-1	-16%	?	6.5µM*
COC(=O)C1=C(O)C(C(=O)OC)C(c2ccc(C)cc2)C(C#N)(C#N)C1c1ccc(C)cc1 (centres undefined)	-4	?	/	7.3µM*	2.9µM*	-1	3%	?	15µM*
CCOC(=O)N1CCC(Nc2cc(C)nc3c(-c4ccccc4OC)c(C)nn23)CC1	28	i	24%	i	9.2µM*	1	-1%	-25%	12µM*
COC(=O)[C@@]12C[C@@H](CC(=O)NCc3ccc(C)o3)C(=O)N(Cc3cccc4ccccc34)C1=CCC(C)(C)C2	/	?	/	i	/	1	/	/	/
CCCCC(=O)NC(c1ccc(Cl)cc1)c1ccc2cccnc2c1O (centres undefined)	-1	?	-5%	i	7%	13	/	/	/
CC12CCC(=O)C=C1CCC1C3CC(O)C(O)(C(=O)CO)C3(C)CC(O)C12F (centres undefined)	8	i	-1%	i	0.1µM*	2	4%	-9%	0.052µM*
COc1ccc(NC(=O)c2cccc(NC(=O)c3ccccc3)c2)cc1	2	i	4%	i	-1%	0	/	/	/
COc1cccc2[nH]c3c(N4CCc5ccccc5C4)ncnc3c12	-18	i	?	i	?	0	/	/	/
COc1cccc(NC(=O)c2oc3ccccc3c2NC(=O)c2cc3ccccc3o2)c1	/	i	3%	i	4%	4	/	/	/
CCN(c1ccccc1)S(=O)(=O)c1ccc(Cl)c(NC(=O)CSc2n[nH]c(N)n2)c1	-17	i	12%	i	-4%	0	/	/	/
